The campaign covered roughly 340,000 compounds. About 4,500 (1.3%) were called active. Not shown: some 5% with an inconclusive outcome. This is one part of a sample in which actives are shown more often than they occur. A number with no mark means an inactive call. Calls come from the whole dose curve; as a rule, active = well fitted inhibition curve with a large enough effect; inconclusive = small, poorly fitted or top-dose-only effect, or another doubt; inactive = no such curve, though single readings can be large or run the other way.
biological target: DNA polymerase beta (Homo sapiens) (UniProt P06746); assay: qHTS Assay for Inhibitors of DNA Polymerase Beta; conditions: Pol beta primer extension/strand displacement, fluorescence kinetic; series mostly up to 114 µM; activity change, negative = inhibition: at the top concentration
From the text: The base excision repair system in human cells is a target for therapeutic modulation of the response to irradiation treatment and DNA-damaging drugs. A key enzyme in this system is the bi-functional DNA polymerase known as DNA polymerase Beta (Pol Beta). The following is a homogeneous kinetic assay to study the primer extension and strand-displacement reaction catalyzed by pol beta.
A stepwise description of the 1536-well assay is shown in next Table. Three microliters of reagents (buffer in column 3 and 4 as negative control and 10 nM Pol beta in columns 1, 2, and 5-48) was dispensed into 1,536-well black solid-bottomed plate. Compounds (23 nL) were transferred via Kalypsys pin tool equipped with 1536-pin array (10 nL slotted pins, V&P Scientific, San Diego, CA). The plates were incubated for 15 min at room temperature, and 1 uL substrate (50 nM final concentration) were added to start the reaction and immediately read at 0 min read on Viewlux reader. The plate were further incubated for 10 min at room temperature, and then read on Viewlux again. Throughout the screen, reagent bottle and all liquid lines were chilled and made light-tight to minimize reagent degradation. All screening operations were performed on a fully integrated robotic system (Kalypsys, San Diego, CA) containing one RX-130 and two RX-90 anthropomorphic robotic arms (Staubli, Duncan, SC). Library plates were screened starting from the lowest and proceeding to the highest concentration, and a double-dipping step of the highest concentration was required to access higher concentrations of compounds. Vehicle-only plates, with DMSO being pin-transferred to the entire column 5-48 compound area, were inserted uniformly at the beginning and the end of each library in order to monitor for and record any shifts in the background, which can be affected by reagent dispensers or loss in enzyme activity overtime. Screening data were corrected, normalized, and concentration-effect relationships were derived by using publicly-available curve fitting algorithms developed in-house (http://ncgc.nih.gov/pub/openhts). A four parameter Hill equation was fitted to the concentration-response data by minimizing the residual error between the modeled and observed responses.
% is set by controls: 0 for no effect and ±100 for the full control effect; potency is the fitted concentration of half-maximal effect.

Compound	activity change, negative = inhibition [%]	Potency
CN(C(=O)c1ccc2c(c1)N(Cc1cccc(Cl)c1)C(=O)c1ccccc1S2=O)C1CCCCC1 (centres undefined)	4.04	–
Cc1cccc(-c2nnc(SCC(=O)N3CCCc4ccccc43)o2)c1	19.1	–
Cc1ccc(/C=C2\SC(=S)N(CCC(=O)Nc3ccc(O)cc3)C2=O)cc1	2.43	–
CCc1nc2ccccc2n(CCOCCOCCn2c(=O)c(CC)nc3ccccc32)c1=O	–	35.5 µM (active)
Cc1ccc(NC(=O)c2ccc(CN3CC(=O)N4CCCCC4C3=O)cc2)c(Cl)c1 (centres undefined)	2.76	–
C=CCn1c(CSc2nc3ccccc3s2)nnc1SCC(=O)NCc1ccco1	–	39.8 µM (active)
Cc1ccc(OCC(=O)OCc2cc(=O)n3nc(C4CC4)sc3n2)cc1	-1.49	–
COc1ccccc1NC(=O)C(=O)c1cc(C)n(-c2ccccc2F)c1C	4.34	–
CCOC(=O)Cc1csc(SCc2cc(=O)oc3cc(O)ccc23)n1	31.2	–
CCOC(=O)C1CCN(C(=O)CSc2c3c(nc4ccc(Cl)cc24)CCCC3)CC1	-25.2	–
Cc1nnc(SCC(=O)NC2CCCC2)s1	2.1	–
Cc1ccc(-n2ncc3c(=O)n(-c4ccc(C)c(C)c4)c(-c4ccco4)nc32)cc1	-0.115	–
Cc1ccc(NNC(=O)C2CCC2)cc1C	-17.5	–
Fc1ccc(-c2ccc(-c3nn4c(-c5ccco5)nnc4s3)o2)cc1	–	44.7 µM (active)
O=C(Cc1ccc(S(=O)(=O)N2CCCC2)s1)NC1CCCCCC1	–	31.6 µM (active)
CCOc1ccc(-n2c(O)c(/C=N/Nc3nnc(C)c(=O)[nH]3)c3ccccc3c2=O)cc1	–	56.2 µM (active)
CCOc1ccccc1/C=c1\sc2nc(-c3ccco3)nn2c1=O	–	11.2 µM (active)
CCOc1ccc(Nc2nc(Cc3nnc(SCC(=O)NC4CCCC4)n3C)cs2)cc1	19.3	–
CCn1c(C)c(C)c2cc(C(=O)NCCc3cc(OC)ccc3OC)ccc21	-1.85	–
COc1ccc(-n2ccnc(NCCc3ccc(Cl)cc3)c2=O)cc1OC	-12	–
O=C(CCCN1C(=O)/C(=C/c2cccs2)SC1=S)Nc1ccc(O)cc1	9.43	–
CCC(=O)Nc1cccc(-c2nc3cc(C)ccc3o2)c1	-23.2	–
COc1cc(/C=C2/C(=O)NN(c3ccc(F)cc3)C2=O)cc([N+](=O)[O-])c1O	-29.4	–
CC(C)c1ccc2oc(-c3cc(NC(=O)c4cccs4)ccc3Cl)nc2c1	1.78	–
O=C(O)c1ccc(Cn2c(SCc3ccc(F)cc3)nc3ccncc32)cc1	6.07	–

Compound	activity change, negative = inhibition [%]	Potency
COc1ccc(C(=O)CCC(=O)Nc2ccc(Cl)cc2)cc1	-4.79	–
c1ccc(CSc2nnc(-c3ccco3)c(-c3ccco3)n2)cc1	–	7.94 µM (active)
Cc1ccc(NC(=O)CCC(=O)c2ccc(Br)cc2)cc1	–	89.1 µM (active)
COc1ccc(S(=O)(=O)n2nc(C)c(S(=O)(=O)N3CCCCCC3)c2C)cc1	-16.8	–
CCC(=O)N1CCc2cc(S(=O)(=O)NC(CC(C)C)C(=O)NCCc3cccc(C)c3)ccc21 (centres undefined)	-3.09	–
O=C(NC(=S)NC1CCS(=O)(=O)C1)c1cccc([N+](=O)[O-])c1 (centres undefined)	31.6	–
O=C(CCCN1C(=O)/C(=C/c2ccccc2)SC1=S)Nc1ccc(O)cc1	0.267	–
COc1ccc(Cl)cc1NC(=O)CCS(=O)(=O)c1ccc(Br)cc1	–	3.16 µM (active)
CCn1cc(C(=O)N2CCN(c3cc(C)ccc3C)CC2)c(=O)c2cc(S(=O)(=O)N(C)C3CCCCC3)ccc21	18.9	–
COc1cccc(N2CCN(C(=O)CCCCCn3c(=O)[nH]c4ccccc4c3=O)CC2)c1	27.1	–
CCn1cc(C(=O)NCc2ccc(C)cc2)c(=O)c2cc(S(=O)(=O)N3CCc4ccccc4C3)ccc21	27.3	–
Cc1cc(C)c(-c2n[nH]c3c2C(c2ccccc2F)N(CCO)C3=O)c(O)c1 (centres undefined)	-23.3	–
Cc1c(CCNC(=O)c2ccc(C(F)(F)F)cc2)sc2nc(-c3ccc(F)cc3)nn12	-1.1	–
COc1ccc2oc(C(=O)NCC(Cc3ccccc3)N(C)C)c(C)c2c1 (centres undefined)	22.1	–
COc1ccc(NC(=O)C(=O)NCc2ccco2)cc1	-4.3	–
CCOC(=O)c1c(NC(=O)/C=C/c2ccco2)sc(C)c1C	26.6	–
CCN(CC)C(=O)CSc1nc2ccsc2c(=O)n1Cc1ccccc1Cl	-18.1	–
CCCOc1cccc(C(=O)Nc2cccc(NC(=O)c3ccc(C(C)(C)C)cc3)c2)c1	0.549	–
CCOc1ccc(Nc2c(S(=O)(=O)c3ccccc3)cnc3ccccc23)cc1	-23.2	–
CCN(CCCNC(=O)CSc1cc(=O)n(C)c2cc(Cl)ccc12)c1cccc(C)c1	-18.6	–
COc1ccc(OC)c(NC(=O)/C=C/c2ccc(C)o2)c1	11	–
COc1ccccc1-c1ccnc2[nH]n(-c3ccccc3)c(=O)c12	-9.8	–
O=C(CCCCCN1C(=O)c2cccc3cccc(c23)C1=O)NCc1ccco1	4.7	–
COc1ccc(OCc2nnc3n2N=C(c2ccccc2)C(CC(=O)O)S3)cc1 (centres undefined)	–	22.4 µM (active)

From PubChem BioAssay AID485314 (National Center for Advancing Translational Sciences (NCATS), 2010)
